Data from PubChem BioAssay (NCATS).
Records with an inconclusive call do not appear. Entries that show only a call come without a potency. Activity calls are given as the source filed them. Calls follow the shape of the dose curve; as a rule, active = well fitted curve in the direction sought with a large enough effect; inconclusive = small, poorly fitted or top-dose-only effect, or another doubt; inactive = no such curve, though single readings can be large; an effect the other way counts as inactive or inconclusive.

Columns and labels:
[1] = HPAF-II Cancer Cell Toxicity qHTS against the NCATS CANVASS Library (AID 1347346); also: nearly all actives have a fitted effect of over 55% in size; also: potency is read from the fitted curve at half-maximal effect
Procedure, shortened: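 Using 1000 HPAF-II cells per well, we titrated compounds over 11 concentrations for 72 h at 37 degrees C/5% CO2, with bortezomib as control. Cell survival was quantified by CellTiter-Glo luminescence.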

[2] = U-118MG Cancer Cell Toxicity qHTS against the NCATS CANVASS Library (AID 1347351); also: potency is read from the fitted curve at half-maximal effect
Procedure, shortened: (§1)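 Bortezomib titration and single-dose wells served as plate controls. Test compounds, 11 points, acted on 1000 cells/well for 72 h at 37 degrees C; CellTiter-Glo luminescence quantified remaining viable cells.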

[3] = COV-362 Cancer Cell Toxicity qHTS against the NCATS CANVASS Library (AID 1347352); also: potency is read from the fitted curve at half-maximal effect
Procedure, shortened: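 Using an ATP-based luminescent reagent after three days of treatment, toxicity is scored across an eleven-concentration range in wells holding 1000 cells each.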

[4] = SDT Cancer Cell Toxicity qHTS against the NCATS CANVASS Library (AID 1347365); also: nearly all actives have a fitted effect of over 60% in size; also: potency is read from the fitted curve at half-maximal effect
Procedure, shortened: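 Canine SDT glioma cell toxicity was scored by ATP-dependent luminescence after a 72 hr incubation with an 11-point compound series.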

[5] = G06 Cancer Cell Toxicity qHTS against the NCATS CANVASS Library (AID 1347368); also: nearly all actives have a fitted effect of over 60% in size; also: potency is read from the fitted curve at half-maximal effect
Procedure, shortened: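 Quantitative HTS in G06 cells (dog glioma): 72 hr treatment, 11 concentrations, then ATP-based luminescent viability readout; bortezomib 0.1 nM–4.6 uM final as reference.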

[6] = qHTS for ATAD5 Antagonist screened against the NCATS CANVASS Library (AID 1347370); also: nearly all actives have a fitted effect of over 65% in size; also: potency is read from the fitted curve at half-maximal effect
Procedure, shortened: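 HEK293T-ATAD5 luc reporter, 2000 cells/well; 5hr attach; cpd + 10 uM 5-FUrd; 16hr 37C, 5% CO2. Readouts: CellTiter-Fluor fluorescence (1hr), then Amplite luciferase luminescence (30min RT).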

[7] = target: Nuclear receptor subfamily 1 group I member 3 (Homo sapiens) (UniProt Q14994); experiment: qHTS for Constitutive Androstane Receptor (CAR) Antagonist screened against the NCATS CANVASS Library (AID 1347372); also: potency is read from the fitted curve at half-maximal effect
Procedure, shortened: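 Cells were seeded and left 4hr to attach, then received compound at 11 concentrations and 50 nM CITCO. Following 24hr incubation, fluorescence viability and luciferase luminescence were read sequentially.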

[8] = qHTS for Inflammasome Signaling Inhibitors: IL-1-beta AlphaLISA screen against the NCATS CANVASS Library (AID 1347379);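 also: human THP-1 cells primed with LPS then triggered with ATP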
Procedure, shortened: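 THP-1, 1 hr compound pre-incubation, then LPS 250 ng/mL + ATP 1.25 mM (final); 16 hr total with compound; IL-1B AlphaLISA, ex 680/em 615 nm; 11-point qHTS, up to 57.5 uM final.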

[9] = qHTS for Activators of p53 Stress Response Pathway screened against the NCATS CANVASS Library (AID 1347388); also: potency is read from the fitted curve at half-maximal effect
Procedure, shortened: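 p53RE-bla HCT-116 cells (4000/well) were plated 5 h at 37C, exposed to compounds for 16 h at 37C over an 11-point concentration series, then loaded with CCF4 for 2 h at room temperature; 460/530 nm emission ratio read.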

[10] = Secretion counterscreen for inhibitors of the SERCaMP assay screened against the NCATS CANVASS Library (AID 1347390);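 also: light from luciferase secreted into medium read as a measure of general secretion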; also: potency is read from the fitted curve at half-maximal effect
Procedure, shortened: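 Counterscreen identifying compounds that disrupt secretion, using SH-SY5Y cells with a constitutively secreted Gaussia luciferase reporter. A 20 h compound exposure (top 77 uM) precedes luminescent detection with coelenterazine.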

[11] = qHTS for activators of Nrf2/ARE signaling pathway screened against the NCATS CANVASS Library (AID 1347391); also: nearly all actives have a fitted effect of over 60% in size; also: potency is read from the fitted curve at half-maximal effect
Procedure, shortened: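 Activation of Nrf2/ARE was scored in ARE-bla HepG2 cells after 16 h compound exposure using CCF4 beta-lactamase fluorescence ratio readings.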

[12] = qHTS for inhibitors of ER calcium dysfunction: SERCaMP assay screened against the NCATS CANVASS Library (AID 1347393); also: nearly all actives have a fitted effect of over 40% in size; also: potency is read from the fitted curve at half-maximal effect
Procedure, shortened: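 qHTS in SH-SY5Y reporter cells: 16 h compound pretreatment, 4 h thapsigargin, then secreted Gaussia luciferase measured by luminescence.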

[13] = Vero-766 cells viability qHTS against the NCATS CANVASS Library: Counterscreen for Zika virus inhibition assay (AID 1347394); also: nearly all actives have a fitted effect of over 60% in size; also: potency is read from the fitted curve at half-maximal effect
Procedure, shortened: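 This cytotoxicity counterscreen uses African green monkey Vero 766 cells in the absence of Zika virus. Compounds are incubated with cells for 72 h, and ATP-based luminescence reports viability.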

[14] = Viability qHTS for inhibitors of the SERCaMP assay screened against the NCATS CANVASS Library (AID 1347400); also: nearly all actives have a fitted effect of over 70% in size; also: potency is read from the fitted curve at half-maximal effect
Procedure, shortened: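 Measures loss of viability in SERCaMP reporter SH-SY5Y cells treated for 48 h with compounds; luminescent ATP detection by CellTiter-Glo.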

[15] = OV-SAHO Cancer Cell Toxicity qHTS against the NCATS CANVASS Library (AID 1347348); also: nearly all actives have a fitted effect of over 55% in size; also: potency is read from the fitted curve at half-maximal effect
Procedure, shortened: as §1

[16] = SW1088 Cancer Cell Toxicity qHTS against the NCATS CANVASS Library (AID 1347350); also: nearly all actives have a fitted effect of over 75% in size; also: potency is read from the fitted curve at half-maximal effect
Procedure, shortened: as §1

[17] = MCF7 Cancer Cell Toxicity qHTS against the NCATS CANVASS Library (AID 1347369)
Procedure, shortened: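 Cytotoxicity is measured by ATP content: MCF7 cells at 500 per well receive an 11-point compound series and, after 72 hr at 37C, are lysed with CellTiterGlo for luminescence.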

Nuclear receptor subfamily 1 group I member 3 (Homo sapiens), sequence (Q14994 whole entry, looked up): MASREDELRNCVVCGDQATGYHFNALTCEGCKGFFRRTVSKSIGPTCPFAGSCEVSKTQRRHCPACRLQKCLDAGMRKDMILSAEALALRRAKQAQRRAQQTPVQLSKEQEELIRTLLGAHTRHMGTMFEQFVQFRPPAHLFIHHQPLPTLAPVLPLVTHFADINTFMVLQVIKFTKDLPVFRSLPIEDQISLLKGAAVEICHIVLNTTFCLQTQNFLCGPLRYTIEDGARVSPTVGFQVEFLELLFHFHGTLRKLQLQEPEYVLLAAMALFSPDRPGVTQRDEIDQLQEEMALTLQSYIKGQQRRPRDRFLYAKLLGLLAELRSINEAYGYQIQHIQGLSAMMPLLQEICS

For `CO[C@H]1[C@H](O[C@H]2CC[C@]3(C=O)[C@H]4CC[C@]5(C)[C@@H](C6=CC(=O)OC6)CC[C@]5(O)[C@@H]4CC[C@]3(O)C2)O[C@H](C)[C@H](O)[C@@H]1OC`, the Potency [1] was 0.335 µM (active), the Potency [2] was 0.0943 µM (active) and the Potency [3] was 0.236 µM (active). For the same molecule, the Potency [4] was 0.148 µM (active), the Potency [5] was 0.296 µM (active) and the Potency [6] was 0.132 µM (active). The Potency [7] was 0.295 µM (active), the Potency [8] was 0.685 µM (active) and the Potency [9] was “inactive”. The Potency [10] was 0.767 µM (active), the Potency [11] was “inactive” and the Potency [12] was “inactive”. For the same molecule, the Potency [13] was 0.741 µM (active) and the Potency [14] was 0.303 µM (active).

For `C/C=C1/CN2CC[C@]34C(=C(C(=O)OC)[C@H]1C[C@H]23)Nc1ccccc14`, the Potency [15] was “inactive”, the Potency [16] was “inactive” and the Potency [2] was “inactive”. For the same molecule, the Potency [3] was “inactive”, the Potency [4] was 0.662 µM (active) and the Potency [9] was “inactive”. The Potency [10] was “inactive”, the Potency [12] was 19.3 µM (active) and the Potency [13] was “inactive”.

In the case of `C=C[C@]12C=CCN3CC[C@@]4(c5ccccc5NC(=O)[C@@H]4C1)[C@@H]32`, the Potency [1] is reported as “inactive”, the Potency [15] is reported as “inactive” and the Potency [16] is reported as “inactive”. The Potency [2] was “inactive”, the Potency [3] was “inactive” and the Potency [4] was “inactive”. The Potency [17] was “inactive”, the Potency [6] was “inactive” and the Potency [8] was “inactive”. The Potency [9] was “inactive”, the Potency [10] was “inactive” and the Potency [11] was 20.9 µM (active). For the same molecule, the Potency [13] was “inactive” and the Potency [14] was “inactive”.

In the case of `C/C(=C\[C@H](C)C(=O)C[C@H](O)CC1CC(=O)NC(=O)C1)[C@@H]1OC(=O)/C=C/CC/C=C/C=C/[C@@H]1C`, the Potency [1] is reported as 0.0943 µM (active), the Potency [15] is reported as 0.118 µM (active) and the Potency [4] is reported as 0.0662 µM (active). The Potency [5] was 0.0526 µM (active), the Potency [6] was 0.105 µM (active) and the Potency [7] was 0.741 µM (active). For the same molecule, the Potency [8] was 2.43 µM (active), the Potency [9] was “inactive” and the Potency [10] was 0.305 µM (active). For the same molecule, the Potency [11] was “inactive”, the Potency [12] was “inactive” and the Potency [13] was 6.6 µM (active). For the same molecule, the Potency [14] was 0.538 µM (active).

In the case of `C1=C2CCCN[C@H]2C2CC1[C@H]1CCCCN1C2` (some centres undefined), the Potency [1] is reported as “inactive”, the Potency [15] is reported as “inactive” and the Potency [16] is reported as “inactive”. The Potency [2] was “inactive”, the Potency [3] was “inactive” and the Potency [17] was “inactive”. The Potency [6] was “inactive”, the Potency [7] was “inactive” and the Potency [8] was “inactive”. The Potency [9] was “inactive”, the Potency [10] was “inactive” and the Potency [11] was “inactive”. For the same molecule, the Potency [12] was “inactive” and the Potency [13] was “inactive”.

With `C/C=C/[C@@H]1[C@H]2C[C@@H](C)CC[C@@H]2C(C)=C[C@H]1C(=O)c1c(O)c(-c2ccc(O)cc2)c[nH]c1=O` the Potency [1] was 13.3 µM (active), the Potency [15] was 23.6 µM (active) and the Potency [16] was 6.68 µM (active). The Potency [2] was “inactive”, the Potency [17] was “inactive” and the Potency [7] was “inactive”. For the same molecule, the Potency [8] was “inactive”, the Potency [10] was “inactive” and the Potency [12] was 19.3 µM (active). For the same molecule, the Potency [13] was 18.6 µM (active) and the Potency [14] was “inactive”.

In the case of `C=CC(C)(C)[C@@]12C[C@H]3C(=O)N/C(=C/c4cnc[nH]4)C(=O)N3[C@@H]1Nc1ccccc12`, the Potency [1] is reported as “inactive”, the Potency [15] is reported as “inactive” and the Potency [16] is reported as “inactive”. For the same molecule, the Potency [2] was “inactive”, the Potency [3] was “inactive” and the Potency [4] was “inactive”. For the same molecule, the Potency [5] was “inactive”, the Potency [17] was “inactive” and the Potency [6] was “inactive”. The Potency [7] was 20.9 µM (active), the Potency [8] was “inactive” and the Potency [9] was “inactive”. For the same molecule, the Potency [10] was “inactive”, the Potency [13] was “inactive” and the Potency [14] was “inactive”.

For `C=CC(C)(C)[C@@]12C[C@H]3C(=O)N/C(=C\c4cnc[nH]4)C(=O)N3[C@@H]1Nc1ccccc12`, the Potency [1] was “inactive”, the Potency [15] was “inactive” and the Potency [16] was “inactive”. For the same molecule, the Potency [2] was “inactive”, the Potency [3] was “inactive” and the Potency [4] was “inactive”. The Potency [5] was “inactive”, the Potency [17] was “inactive” and the Potency [6] was “inactive”. For the same molecule, the Potency [7] was “inactive”, the Potency [8] was “inactive” and the Potency [9] was “inactive”. For the same molecule, the Potency [10] was “inactive”, the Potency [12] was 34.3 µM (active) and the Potency [13] was “inactive”. The Potency [14] was “inactive”.

For `COC1C(O)C(C)OC(OC2C(Oc3cccc4c(O)c5c(=O)oc6ccc(C)c7c(=O)oc(c34)c5c67)OC(C)C(O)C2O)C1O` (centres undefined), the Potency [16] was “inactive”, the Potency [2] was “inactive” and the Potency [4] was 11.8 µM (active). The Potency [5] was 9.35 µM (active), the Potency [7] was 11.7 µM (active) and the Potency [8] was 27.3 µM (active). For the same molecule, the Potency [9] was 10.5 µM (active), the Potency [10] was 30.5 µM (active) and the Potency [11] was “inactive”. The Potency [12] was “inactive” and the Potency [14] was 34 µM (active).

For `CO[C@@]12c3c(C)cc(O)c4c(=O)occ(c34)C(=O)[C@@H]1[C@]13COC(=O)c4c(O)cc(C)c(c41)C(=O)[C@H]2[C@@H]3OC(C)=O`, the Potency [15] was “inactive”, the Potency [16] was 18.8 µM (active) and the Potency [2] was “inactive”. The Potency [3] was “inactive”, the Potency [4] was “inactive” and the Potency [5] was “inactive”. The Potency [17] was “inactive”, the Potency [6] was “inactive” and the Potency [7] was “inactive”. For the same molecule, the Potency [8] was “inactive”, the Potency [9] was “inactive” and the Potency [13] was “inactive”. The Potency [14] was “inactive”.

For `CCC(=O)N[C@@H](C[C@H](C)C(Cl)(Cl)Cl)C(=O)N1C(=O)C=C(OC)[C@@H]1C[C@H](C)C(Cl)Cl`, the Potency [3] was “inactive”, the Potency [4] was “inactive” and the Potency [5] was “inactive”. The Potency [17] was “inactive”, the Potency [6] was “inactive” and the Potency [8] was “inactive”. The Potency [10] was “inactive”, the Potency [11] was “inactive” and the Potency [12] was 27.2 µM (active). The Potency [14] was “inactive”.

In the case of `CC[C@@H]1CN2CCc3c([nH]c4cccc(OC)c34)[C@@H]2C[C@@H]1/C(=C\OC)C(=O)OC`, the Potency [15] is reported as 14.9 µM (active), the Potency [4] is reported as 16.6 µM (active) and the Potency [5] is reported as 23.5 µM (active). The Potency [7] was “inactive”, the Potency [10] was “inactive” and the Potency [11] was “inactive”. The Potency [12] was 8.6 µM (active) and the Potency [14] was “inactive”.

In the case of `CC[C@]12C=CCN3CC[C@]4(C(=C(C(=O)OC)C1)Nc1ccccc14)[C@@H]32`, the Potency [1] is reported as “inactive”, the Potency [15] is reported as “inactive” and the Potency [16] is reported as “inactive”. For the same molecule, the Potency [2] was “inactive”, the Potency [3] was “inactive” and the Potency [17] was “inactive”. The Potency [7] was “inactive”, the Potency [9] was “inactive” and the Potency [10] was “inactive”. For the same molecule, the Potency [11] was “inactive” and the Potency [13] was “inactive”.
